# AmpC inh no detg: inhibitors of E. coli AmpC beta-lactamase without detergent; P00811; AmpC nitrocefin hydrolysis, absorbance 480 nm, 0.0001% Triton; Potency, µM (top dose mostly 57.1 µM), for inactives: at the top dose activity change, negative = inhibition, most hits filed as inhibitors; AID 485341; 330,000 compounds, 0.52% hits;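 also: plate controls were no compound for no effect and no enzyme for full effect; nearly all actives have a fitted effect of over 20% in size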
# Target sequence (P00811 whole entry, looked up): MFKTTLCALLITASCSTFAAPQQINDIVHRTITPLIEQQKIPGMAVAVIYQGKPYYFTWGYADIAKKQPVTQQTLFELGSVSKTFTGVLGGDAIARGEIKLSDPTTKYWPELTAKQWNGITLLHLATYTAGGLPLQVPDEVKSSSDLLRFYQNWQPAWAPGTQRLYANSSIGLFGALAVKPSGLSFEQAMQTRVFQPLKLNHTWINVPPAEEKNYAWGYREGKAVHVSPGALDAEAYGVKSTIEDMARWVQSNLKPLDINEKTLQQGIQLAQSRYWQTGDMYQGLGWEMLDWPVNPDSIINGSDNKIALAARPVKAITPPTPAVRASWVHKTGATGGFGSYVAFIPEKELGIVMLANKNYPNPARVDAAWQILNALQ
#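 AmpC (5.3 nM in the dispensed reagent) in 20 mM phosphate pH 7.0 with 0.01% (detergent screen) or 0.0001% Triton X-100 was preincubated with compounds for 15 min at room temperature. Nitrocefin was then added from an 800 uM solution, and hydrolysis was followed at 480 nm.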
# AmpC inh detg: blocks E. coli AmpC beta-lactamase in detergent assay. Potency, µM (titrated, usually from 114 µM), without a hit: at the top dose activity change, negative = inhibition, usual class: inhibitors. 370,000 compounds, 0.041% hits. AID 485294. P00811. AmpC hydrolysis of nitrocefin, absorbance 480 nm, 0.01% Triton;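 also: 0% = no-compound wells and -100% = no-enzyme wells; nearly all actives have a fitted effect of over 25% in size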
#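 AmpC (5.3 nM in the dispensed reagent) in 20 mM phosphate pH 7.0 with 0.01% (detergent screen) or 0.0001% Triton X-100 was preincubated with compounds for 15 min at room temperature. Nitrocefin was then added from an 800 uM solution, and hydrolysis was followed at 480 nm.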
# LmPK inhibitor: blocks Leishmania mexicana pyruvate kinase activity; purified LmPK, Kinase-Glo ATP luminescence, 1 h; Potency, µM (series often up to 57.5 µM), without a hit: at the highest dose activity change, negative = inhibition, most hits filed as inhibitors; 290,000 compounds, 0.37% hits; AID 1721
#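 Pyruvate kinase activity monitored as ATP production (luciferase luminescence). Conditions: 0.1 nM enzyme, 0.5 mM PEP, 0.1 mM ADP, 1 h, RT; normalized against uninhibited and no-enzyme wells.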
# Tb PYK inh: T. brucei pyruvate kinase inhibition; TbPYK enzyme, Kinase-Glo Plus ATP luminescence, 45 min; 410,000 compounds, 0.12% hits; Q57TT1; Potency, µM (doses to about 76.8 µM), for inactives: top-dose activity, negative = inhibition, actives largely listed as inhibitors; also: nearly all actives have a fitted effect of over 50% in size
#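 ADP (130 uM final) triggers the TbPYK reaction after compound addition; incubation is 45 min at room temperature. Kinase-Glo Plus is then added and luminescence imaged. Normalized data are fitted to concentration-effect curves.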
# RE007 growth inh: less growth of the S. pombe RE007 Vpr strain. S. pombe RE007 Vpr strain, BacTiter-Glo ATP luminescence, 24 h. 360,000 compounds, 0.21% hits. AID 651644. Potency, µM (highest dose often 92.2 µM), for the others: at the highest dose activity change, negative = less growth, usual class: inhibitors; active = well fitted falling curve with a large enough effect; inconclusive = small, poorly fitted or top-dose-only effect; inactive = no such curve, though single readings can be large or run the other way; also: nearly all actives have a fitted effect of over 50% in size
#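 Fission yeast strain RE007, carrying one chromosomally integrated HIV-1 vpr copy, was seeded at OD 0.01 in PMG+AL medium with 23 nL pinned compound. After 24 h at 30 °C and 99% humidity, viability was read by BacTiter-Glo luminescence.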
# Giardia FBPA inh: blocks Giardia fructose-bisphosphate aldolase activity; purified Giardia FBPA; Potency, µM (titrated, usually from 59.6 µM), inactives show top-dose activity, negative = inhibition, actives largely listed as inhibitors; A8B2U2; 290,000 compounds, 0.71% hits; also: nearly all actives have a fitted effect of over 55% in size
# Target sequence (A8B2U2 whole entry, looked up): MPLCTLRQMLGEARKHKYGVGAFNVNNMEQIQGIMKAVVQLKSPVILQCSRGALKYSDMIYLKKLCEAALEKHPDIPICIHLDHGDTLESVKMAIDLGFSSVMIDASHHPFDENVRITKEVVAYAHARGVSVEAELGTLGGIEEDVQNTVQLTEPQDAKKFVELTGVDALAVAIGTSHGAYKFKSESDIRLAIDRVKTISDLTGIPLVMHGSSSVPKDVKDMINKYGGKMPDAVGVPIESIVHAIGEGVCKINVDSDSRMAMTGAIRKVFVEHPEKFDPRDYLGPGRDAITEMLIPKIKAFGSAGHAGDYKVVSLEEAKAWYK
#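 Giardia FBPA (40 nM reagent) was preincubated 10 min at RT with compound (up to 57.5 uM final), then substrate plus GAPDH/TPI/NAD/arsenate coupling system with diaphorase/resazurin was added; resorufin fluorescence (525/598 nm) was read after 20 min.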
# * = called active by the depositor; ? = inconclusive; / = no result given; [ ] = remark or other dose. Rows were chosen to be rich in hits. Some 1.4% of all compounds tested hit in one or more screens of this group. Unless noted, calls follow the shape of the dose curve; as a rule, active = well fitted curve in the direction sought with a large enough effect; inconclusive = small, poorly fitted or top-dose-only effect, or another doubt; inactive = no such curve, though single readings can be large; an effect the other way counts as inactive or inconclusive. Unless noted, % is scaled to controls: 0 for no effect and ±100 for the full control effect; potency is read from the fitted curve at half-maximal effect.
SMILES,AmpC inh no detg,AmpC inh detg,LmPK inhibitor,Tb PYK inh,RE007 growth inh,Giardia FBPA inh
Cc1ccc(-n2c(SCC(=O)Nc3ccc(Cl)cc3)nc(O)cc2=O)cc1,7.1µM*,-5%,6%,0%,-1%,11%
O=c1oc2ccccc2c(Nc2ccccc2O)c1[N+](=O)[O-],-24%,6%,-4%,7%,-6%,0%
CCCc1cc(C(=O)Nc2ccccc2SC)no1,40µM*,6%,-13%,2%,-20%,0%
CCCNC(=O)c1nnsc1S(=O)(=O)c1ccc(Cl)cc1,-35%,-9%,0%,3%,11µM*,-1%
CCN(CC)c1ccc(NC(=S)NC(=O)c2cccs2)cc1,-57%,3%,8%,0%,?,-7%
COc1cccc(NC(=O)Nc2nnc(CC(=O)Nc3ccccc3)s2)c1,11µM*,-6%,2%,-2%,-15%,-4%
CN(C)C(=O)C(=O)c1c(-c2ccccc2)cc2ccccn12,-2%,0%,4%,-2%,9%,21%
O=C(COc1ccccc1F)Nc1ccc2nc(SCC(=O)N3CCOCC3)sc2c1,/,19%,/,0%,/,/
O=C1C2C(C(=O)N1/N=C/c1ccc(N3CCCCC3)o1)C1C=CC2C12CC2 (stereo not drawn),60%,2%,-9%,25µM*,0%,?
COc1ccccc1-c1nnc(SCC(=O)c2ccc(Cl)cc2)n1-c1ccccc1,/,1%,/,-8%,/,/
CCc1ccccc1NC(=O)C(=O)c1cc(C)n(-c2ccccc2F)c1C,/,18%,/,1%,/,/
Cc1ccc(C)c(N2CCN(CCCNC(=O)Cn3cc4c(n3)CCC(C)C4)CC2)c1 (stereo not drawn),35µM*,?,3%,0%,2%,-2%
N#C/C(=C/c1cc[nH]c1)C(N)=S,-32%,-3%,-7%,-3%,1%,-14%
COc1cc(/C=C(/C#N)c2nc3ccccc3c(=O)[nH]2)ccc1O,28µM*,7%,-10%,-1%,5%,-7%
FC(F)(F)c1cccc(NC(=S)Nc2cccc(NC(=S)Nc3cccc(C(F)(F)F)c3)n2)c1,7.9µM*,-1%,7%,-3%,-16%,-4%
COc1cccc(C2CC(c3c(Cl)cccc3Cl)n3nc(N)nc3N2)c1 (stereo not drawn),5.6µM*,?,0%,-3%,-2%,-1%
CN(C)c1ccc(S(=O)(=O)NCC(=O)OCC(=O)Nc2cccc(Cl)c2)cc1[N+](=O)[O-],-7%,-8%,-2%,-4%,7%,2%
CCc1nn2cc(-c3ccccc3)nc2s1,-22%,1%,11µM*,?,?,-3%
Cc1ccnc2c(N3C(=O)C4C5C=CC(C5)C4(C)C3=O)cccc12 (stereo not drawn),7.1µM*,?,-5%,-1%,-8%,2%
CCCOC(=O)C1=C(C)N(C)C(=O)NC1c1cc2c(cc1[N+](=O)[O-])OCO2 (stereo not drawn),-26%,0%,0%,-23%,-8%,?
Cc1ccc(NS(=O)(=O)c2ccc(Br)s2)nc1,2%[2.29 µM],-5%,0%,-8%,12%,7.9µM*
CCCCCCCCCCCCCCCCCCOP(=O)([O-])OC1CC[N+](C)(C)CC1,/,/,/,4%[33.2 µM],/,/
OCCN1CCN(C(=S)c2ccc(Cl)c(Cl)c2)CC1,6%,5%,1%,?,-6%,13µM*
COCn1c(-c2ccc(OC)cc2)nc2ccccc21,-4%,3%,22µM*,-9%,-4%,1%
CNC[C@@H]1CC[C@@H](N)[C@@H](O[C@H]2[C@H](O)[C@@H](O[C@H]3OC[C@](C)(O)[C@H](NC)[C@H]3O)[C@H](N)C[C@@H]2N)O1,/,/,/,0%,/,/
SMILES,AmpC inh no detg,AmpC inh detg,LmPK inhibitor,Tb PYK inh,RE007 growth inh,Giardia FBPA inh
O=C1CCCC2=C1C(c1ccsc1)CC(=O)N2c1ccccc1F (stereo not drawn),4%,5%,-11%,1%,-9%,3%
C=CCN1C(=O)/C(=C/c2cccs2)C(=O)NC1=S,-31%,-5%,8%,35µM*,?,-26%
COc1ccc(-n2cc(C(=O)NC(C)c3ccccc3)c3ccccc3c2=O)cc1 (stereo not drawn),/,18%,/,6%,/,/
O=C1C=CC(=O)N1CCNc1ncc(C(F)(F)F)cc1Cl,-13%,?,2%,?,2.5µM*,-17%
CC(C)CCNC(=O)c1ccc2c(c1)N(Cc1ccccc1F)C(=O)c1ccccc1S2=O (stereo not drawn),/,11%,/,-4%,/,/
CCCC(=O)N(c1ccc2oc(=O)sc2c1)S(=O)(=O)c1ccccc1,10µM*,?,4%,?,-2%,-11%
COc1ccc(C(=O)NCCS(=O)(=O)NCc2ccc3c(c2)OCO3)cc1,-38%,?,/,2%,8%,/
CCOc1ccc(NC(=O)Nc2cccnc2)cc1,-14%,5%,25µM*,-7%,?,-5%
O/C=c1\ccc2cccc3nc(C(F)(F)F)nc1c23,13µM*,1%,9%,5%,-11%,?
CCOc1cc(CNc2ccc(O)cc2)ccc1OCc1ccc(Cl)cc1Cl,?,0%,-1%,-21%,0%,16µM*
CS(=O)(=O)N1N=C(c2ccccc2)CC1c1ccc2c(c1)OCO2 (stereo not drawn),-4%,?,4%,-6%,-11%,0%
COC(=O)CNc1n[nH]c(=S)[nH]c1=O,-16%,-11%,-1%,-1%,23%,?
COC(=O)c1cccc(NC(=O)c2onc3c2CCCC3)c1,-23%,-7%,?,-26%,?,-1%
O=C(/C=C/Nc1ccccc1F)c1cccs1,-23%,?,16µM*,?,-25%,1%
O=C(Nc1nc2n(n1)C(c1ccc(F)cc1)C=C(c1ccc(Cl)cc1)N2)c1ccc([N+](=O)[O-])cc1 (stereo not drawn),/,-4%,/,-4%,/,/
O=C(Cn1c(=O)oc2cc(S(=O)(=O)N3CCCC3)ccc21)NC1CCCc2ccccc21 (stereo not drawn),10µM*,?,2%,4%,-11%,4%
S=C1NC2=C(CCCC2=C2SCCS2)C(c2ccccc2)N1 (stereo not drawn),-50%,3%,-3%,-13%,-18%,-15%
Cc1ccc(-n2ncc3c(N(C)Cc4ccccc4)ncnc32)cc1,/,2%,/,1%,/,/
CC(C)Cn1c(=O)c2sccc2n2c(CCCC(=O)Nc3ccc(Cl)cc3)nnc12,/,-4%,/,-1%,/,/
CCc1ccc(CNC(=O)CSc2cc(=O)n(C)c3ccc(Cl)cc23)cc1,/,2%,/,-2%,/,/
CC1CSc2nc3sc4c(c3c(=O)n21)CCCC4 (stereo not drawn),4%,-5%,-5%,-19%,22µM*,0%
COc1ccc(OC)c(Nc2ncc3c(n2)CCN(Cc2cc(OC)c(OC)c(OC)c2)C3)c1,/,0%,/,7%,/,/

# Compound activity: PubChem, National Center for Advancing Translational Sciences (NCATS)
